Assay outcomes as filed in PubChem BioAssay.
BCR signal inh – chronic active BCR signaling inhibition; ABC-DLBCL IkBa-CBG/CBR reporter, luminescence ratio, 4 h; Potency, µM (top dose mostly 46.1 µM), for inactives: top-dose activity change, negative = inhibition, most hits filed as inhibitors; 340,000 compounds, 0.05% hits; AID 493014; active = well fitted inhibition curve with a large enough effect in the signal ratio, with a control signal flat, not every such curve was filed as active; inconclusive = small, poorly fitted or top-dose-only effect, or effect the other way, or a change in a side signal; the % refers to the signal ratio;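 note: potency is the fitted concentration of half-maximal effect; plate controls were basal doxycycline-induced cells for no effect and cells given 10 µM MG132 for full effect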
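Concentration-response series (up to 46 uM) were applied to TMD8 dual-reporter cells for 4 h at 37C with doxycycline. Green/red ratio, after filter-overlap correction, defined %Activity; red signal alone was normalised to basal cells and zero luminescence.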
IL-1B inflam inh – inhibitors of inflammasome signaling (IL-1 beta secretion); activity change, % at 57.5 µM; THP-1 LPS/ATP IL-1B secretion, AlphaLISA, 16 h; stronger effect = lower value; 360,000 compounds, 4.7% hits; in the data active = activity change below about -50%; inconclusive = mostly about -30% to -49%; note: % is set by controls: 0 for no effect and ±100 for the full control effect
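Secreted IL-1B measured by AlphaLISA bead assay after 16 h compound exposure of THP-1 cells; compounds (final up to 57.5 uM) added 1 h before LPS (250 ng/mL) and ATP (1.25 mM) stimulation; lower signal means less secretion.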
MCF10A rerep – DNA re-replication induction in MCF 10a cells; MCF 10A DNA re-replication, Hoechst nuclear intensity, 48 h; Potency, µM (highest dose often 46.1 µM), inactives show top-dose activity, positive = re-replication, hits mostly activators; 350,000 compounds, 2.9% hits; AID 624296; note: potency is the fitted concentration of half-maximal effect; % of control where 0% means no effect; nearly all actives have a fitted effect of over 50% in size
SW480 rereplic – inducers of DNA re-replication in SW480 colon cancer cells; SW480 DNA re-replication, Hoechst DNA content imaging, 48 h; Potency, µM (highest dose often 46.1 µM), inactives show at the top dose re-replication activation, hits mostly activators; 340,000 compounds, 1.8% hits; AID 624297; note: potency is the fitted concentration of half-maximal effect; % of control where 0% means no effect; nearly all actives have a fitted effect of over 55% in size
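Treated cells incubate 48 hr (37 C, 5% CO2), are stained 40 min with Hoechst, and nuclear fluorescence is enumerated; a rise in nuclei with high DNA signal marks re-replication.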
TDP1 cell CPT – DT40-hTDP1 cell growth loss with CPT. chicken DT40 Tdp1-/-;hTDP1 cells + 20 nM CPT, ATP luminescence, 48 h. Potency, µM (doses to about 46.2 µM), inactives show at the highest dose activity change, negative = growth inhibition, hits mostly inhibitors. 420,000 compounds, 12% hits. AID 686979; note: potency is the fitted concentration of half-maximal effect; % is set by controls: 0 for no effect and ±100 for the full control effect; nearly all actives have a fitted effect of over 55% in size
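Chicken DT40 Tdp1-/- cells stably complemented with human TDP1 were seeded at 400 cells/well in medium containing 20 nM camptothecin, exposed to pin-transferred compounds, and grown at 37 °C for at least 48 hr. Viability was read as ATP luminescence.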
DT40 TDP1 no CPT – qHTS for Inhibitors of human tyrosyl-DNA phosphodiesterase 1 (TDP1): qHTS in cells in absence of CPT; DT40 Tdp1-/- hTDP1 cells, no CPT, ATP luminescence, 48 h; Potency, µM (doses to about 46.2 µM), for inactives: top-dose activity change, negative = growth inhibition, most hits filed as inhibitors; 420,000 compounds, 15% hits; AID 686978, 2013; note: potency is the fitted concentration of half-maximal effect; % is set by controls: 0 for no effect and ±100 for the full control effect; nearly all actives have a fitted effect of over 55% in size
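Chicken DT40 Tdp1-/- cells stably complemented with human TDP1 were seeded at 400 cells/well with DMSO in place of 20 nM camptothecin. After compound pinning, cells grew at least 48 hr at 37 °C; viability read by CellTiter-Glo luminescence.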
* = called active by the depositor; i = inactive; ? = inconclusive; . = no result shown. An excerpt weighted towards active compounds, which were near 19% of everything screened. Unless noted, calls come from the whole dose curve; as a rule, active = well fitted curve in the direction sought with a large enough effect; inconclusive = small, poorly fitted or top-dose-only effect, or another doubt; inactive = no such curve, though single readings can be large; an effect the other way counts as inactive or inconclusive.

SMILES	BCR signal inh	IL-1B inflam inh	MCF10A rerep	SW480 rereplic	TDP1 cell CPT	DT40 TDP1 no CPT
CCOC(=O)c1c(C)[nH]c(C)c1C(=O)COC(=O)[C@@H]1CCCN1S(=O)(=O)c1ccc(Cl)cc1	-3%	-5	5%	-7%	15µM*	13µM*
N#C/C(=C\c1ccc(OC(=O)c2ccc(Br)s2)cc1)c1nc2ccccc2[nH]1	4%	3	8%	2%	?	?
O=C(/C=C/c1ccc(-c2ccccc2[N+](=O)[O-])o1)c1ccc(Br)cc1	?	-66*	?	?	?	16µM*
c1ccc(-c2csc3ncnc(N4CCOCC4)c23)cc1	?	36	10%	-2%	-12%	?
ON/C=N/C(=S)Nc1ncc(C(F)(F)F)cc1Cl	?	17	-1%	-4%	15µM*	12µM*
CCOc1ccc(NC(=O)N(CCN2CCOCC2)Cc2ccc3c(c2)CCCN3CC)cc1	-3%	2	7%	-2%	?	-4%
O=C(NC1CCCCC1)C(c1ccccc1)N(Cc1ccco1)C(=O)Cn1cnc2ccccc21 (centres undefined)	-10%	-11	0%	3%	23µM*	23µM*
CCn1c(SCC(N)=O)nnc1-c1ccc2[nH]c(C)c(C)c2c1	0%	1	10%	-2%	-12%	-11%
CCCOc1ccccc1-c1nc(SCC(=O)c2ccccc2)n[nH]1	.	.	.	.	16µM*	18µM*
CC(=O)c1cccc(NC(=O)C2(C)Cc3c(-c4cccc(C(N)=O)c4)ccnc3O2)c1 (centres undefined)	.	-23	.	.	?	?
CC(=O)c1nnn(-c2ccc(C)cc2Cl)c1C	.	.	.	.	-5%	-2%
COCc1cc(CN2CCCC(C(=O)c3cccc(C(F)(F)F)c3)C2)ccc1OC (centres undefined)	-19%	-8	8%	-4%	?	?
CN(C)CCNc1ncnc2c1sc1nc(N3CCOCC3)c3c(c12)CC(C)(C)SC3	-1%	-80*	21µM*	?	?	21µM*
CCCCc1c(C)nc(Nc2ccc(OC)cc2)[nH]c1=O	0%	2	-1%	?	?	13µM*
CN1CCN(NC(=O)c2cc(-c3ccc(Cl)s3)nc3ccccc23)CC1	3%	-3	15µM*	16µM*	?	15µM*
O=C(COc1ccccc1)Nc1ccncc1	3%	15	-1%	-3%	11%	-9%
CCN(CC)c1ccc(NC(=O)c2cnc3ccccn3c2=O)c(C)c1	-8%	-16	?	3%	?	?
CN1CCc2nc(SCc3ccc(C(C)(C)C)cc3)c(C#N)cc2C1	0%	-21	-2%	0%	23µM*	?
COc1ccc(-c2cc(C(F)F)n3ncc(C(=O)n4ccnc4C)c3n2)cc1	9%	-21	16µM*	?	15µM*	18µM*
Cc1c(C(=O)N2CCC(C(=O)Nc3ccc(F)cc3)CC2)sc2nc[nH]c(=O)c12	.	.	.	.	-1%	-9%
COc1cc(C2C(C(C)=O)=C(O)C(=O)N2Cc2ccccc2)ccc1O (centres undefined)	1%	-10	0%	-13%	14%	19%
Cc1ccc(C)c(CN2C(=O)c3ccccc3S(=O)(=O)c3ccc(C(=O)N4CCN(c5ccccc5F)CC4)cc32)c1	.	.	.	.	-3%	-17%
C#CCN1C(=O)C(O)(CC(=O)c2ccc(OC)c(OC)c2)c2ccccc21 (centres undefined)	2%	19	?	?	?	?
CC(=O)Oc1ccc(-c2cccc(C(=O)N(C)c3ccc(O)cc3)c2)cc1	-8%	-3	5%	6%	-1%	-1%
Cc1ccc(S(=O)(=O)NCCn2nc(C)nc2C)cc1	-5%	-5	-20%	-10%	16%	2%
SMILES	BCR signal inh	IL-1B inflam inh	MCF10A rerep	SW480 rereplic	TDP1 cell CPT	DT40 TDP1 no CPT
CCCCN(C)C(=O)Cn1cnc2sc(C)c(S(=O)(=O)N3CCC(C)CC3)c2c1=O	.	.	.	.	-13%	-13%
O=C(NC1CC1)c1cccc(Nc2ccc(-c3ccc4c(c3)OCCO4)nn2)c1	?	3	2%	-10%	21µM*	12µM*
COc1ccccc1N1CCN(c2ccc3c(c2)S(=O)(=O)c2cccc(C(=O)NCC4CC4)c2C3=O)CC1	.	-14	.	.	18µM*	7.3µM*
COc1ccc(CNC(=O)CCS(=O)(=O)c2cc3c(cc2Cl)NC(=O)CO3)cc1	0%	-2	-3%	?	7%	-3%
O=C(CSc1ccc2ccccc2c1)Nc1ccncc1	?	0	?	3%	?	15µM*
COc1ccccc1N(C)S(=O)(=O)c1ccc(C(=O)Nc2ccncc2)cc1	4%	-1	?	-5%	?	18µM*
COc1ccc2c(c1)c1c(c(=O)n(Cc3ccccc3)c(=O)n1Cc1ccccc1Cl)n2C	.	.	.	.	7%	-9%
CCCn1c(=O)c(C#N)cn(C2CC2)c1=O	-13%	-25	1%	-6%	-2%	5%
CC(C)(C)OC(=O)N[C@H](C(=O)OC(C)(C)C)c1ccc2ccccc2c1	-1%	6	3%	-2%	8.2µM*	-27%
Cc1ccc(N=Cc2c(C)[nH]n(-c3nc4ccccc4[nH]3)c2=O)cc1	?	8	0%	-2%	3.3µM*	4.1µM*
COc1ccc(C(=O)Nc2ccc3ccccc3n2)cc1OC	0%	-14	1%	-11%	?	?
O=C(C1CCC(CNS(=O)(=O)c2ccc(Br)s2)CC1)N1CCN(c2ccc(F)cc2)CC1 (centres undefined)	.	.	.	.	?	4.1µM*
Cc1c(CN(C)C)c2c(n1C)C(=O)c1ccc(Br)cc1-2	-1%	.	27%	?	?	?
C[C@H](NC(=O)c1ccccc1)C(=O)Nc1nc(-c2ccccn2)cs1	?	94	-3%	0%	26µM*	?
Cc1ccc(Cl)cc1-n1c(SCC(=O)NCc2ccccc2)nc2n[nH]c(C)c2c1=N	-1%	.	.	.	?	?
C=CCNC(=S)NNC(=O)COc1ccc2cc(Br)ccc2c1	?	?	26%	6%	?	8.2µM*
